Test results as given in the supplement of paper PMC12669032.

Tests used:
Test in all cases: growth AUC relative to DMSO control (median of replicates) (fraction); higher = more growth (less inhibition), active = hit call of the paper
Settings in all cases: 20 µM; 24 h;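 active = AUC reduced over 20% with Padj below 0.05 in at least 2 of 3 replicates; inactive = otherwise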
Akkermansia muciniphila = tested on: Akkermansia muciniphila
How it was run: (§1)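 Starting at OD600 0.05, gut bacterial monocultures in mGAM were grown anaerobically at 37 °C with 20 µM compound (1% DMSO) under pierced gas-permeable seals. OD600 was read every hour for 24 h, and the lowest OD of each curve was set to 0. Area under the growth curve was normalised to the plate median of solvent-only wells, or to row and column medians on the industrial chemical plate, and the median of three biological replicates grown on separate days is given.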

Bacteroides caccae = tested on: Bacteroides caccae
How it was run: as §1

Bacteroides clarus = tested on: Bacteroides clarus
How it was run: as §1

Bacteroides dorei = tested on: Bacteroides dorei
How it was run: as §1

Bacteroides stercoris = tested on: Bacteroides stercoris
How it was run: as §1

[1] = tested on: Bacteroides thetaiotaomicron
How it was run: as §1

Bacteroides uniformis = tested on: Bacteroides uniformis
How it was run: as §1

[2] = tested on: Bifidobacterium longum subsp. longum
How it was run: as §1

Clostridium difficile = tested on: Clostridium difficile
How it was run: as §1

Collinsella aerofaciens = tested on: Collinsella aerofaciens
How it was run: as §1

Measured: growth AUC

CCc1cccc(C)c1NC(=O)C(=O)O
inactive: Akkermansia muciniphila 0.965 | Bacteroides caccae 1.01 | Bacteroides clarus 0.999 | Bacteroides dorei 1 | Bacteroides stercoris 0.999 | [1] 0.942 | Bacteroides uniformis 1 | [2] 1.02 | Clostridium difficile 0.972 | Collinsella aerofaciens 0.983

CC[N+](CC)(CC(=O)Nc1c(C)cccc1C)Cc1ccccc1.O=C([O-])c1ccccc1
inactive: Akkermansia muciniphila 1.24 | Bacteroides caccae 0.992 | Bacteroides clarus 1.05 | Bacteroides dorei 1.04 | Bacteroides stercoris 1.11 | [1] 0.999 | Bacteroides uniformis 0.993 | [2] 0.98 | Clostridium difficile 1.04 | Collinsella aerofaciens 1

COC1CCC2(CC1)NC(=O)C(c1cc(C)ccc1C)=C2O (stereo not given)
inactive: Akkermansia muciniphila 0.863 | Bacteroides caccae 0.974 | Bacteroides clarus 1.05 | Bacteroides dorei 1.02 | Bacteroides stercoris 1.12 | [1] 1.01 | Bacteroides uniformis 1.01 | [2] 1.09 | Clostridium difficile 1.02 | Collinsella aerofaciens 1.05

Cn1cc(C(=O)Nc2ccc(F)cc2-c2ccc(Cl)c(Cl)c2)c(C(F)F)n1
inactive: Akkermansia muciniphila 0.929 | Bacteroides caccae 0.901 | Bacteroides clarus 0.849 | Bacteroides dorei 0.949 | Bacteroides stercoris 0.826 | [1] 0.872 | Bacteroides uniformis 0.911 | [2] 0.991 | Clostridium difficile 0.983 | Collinsella aerofaciens 0.991

CNc1nc(NC(C)C)nc(SC)n1
inactive: Akkermansia muciniphila 0.806 | Bacteroides caccae 1.04 | Bacteroides clarus 0.972 | Bacteroides dorei 0.989 | Bacteroides stercoris 0.913 | [1] 1.01 | Bacteroides uniformis 0.957 | [2] 0.862 | Clostridium difficile 1.01 | Collinsella aerofaciens 0.986

CC1(C)C(C(=O)OC(C#N)c2cccc(Oc3ccccc3)c2)C1C(Br)C(Br)(Br)Br (stereo not given)
inactive: Akkermansia muciniphila 0.951 | Bacteroides caccae 0.934 | Bacteroides clarus 1.04 | Bacteroides dorei 0.995 | Bacteroides stercoris 1.2 | [1] 1 | Bacteroides uniformis 0.943 | [2] 1.03 | Clostridium difficile 1.03 | Collinsella aerofaciens 0.939

CCCN(CCC)C(=O)SCC
inactive: Akkermansia muciniphila 0.884 | Bacteroides caccae 1.02 | Bacteroides clarus 0.97 | Bacteroides dorei 1.01 | Bacteroides stercoris 0.942 | [1] 0.998 | Bacteroides uniformis 0.959 | [2] 0.97 | Clostridium difficile 1.03 | Collinsella aerofaciens 0.992

Nc1nc2ccccc2[nH]1
inactive: Akkermansia muciniphila 1.06 | Bacteroides caccae 0.96 | Bacteroides clarus 1.01 | Bacteroides dorei 0.911 | Bacteroides stercoris 1.01 | [1] 1.02 | Bacteroides uniformis 0.94 | [2] 1.03 | Clostridium difficile 0.973 | Collinsella aerofaciens 0.943

C=CCc1ccc(O)c(OC)c1
inactive: Akkermansia muciniphila 0.933 | Bacteroides caccae 0.993 | Bacteroides clarus 1.04 | Bacteroides dorei 1 | Bacteroides stercoris 0.975 | [1] 0.967 | Bacteroides uniformis 1.03 | [2] 1.01 | Clostridium difficile 1.01 | Collinsella aerofaciens 0.973
